PubChem BioAssay (NCATS)
Where “and” joins values, the source holds several entries; their conditions need not be identical. Equal entries are not always repeated. Results filed as inconclusive are left out. Calls of active or inactive are those of the source. Unless noted, calls come from the whole dose curve.

Legend:
[1] = biological target: Vitamin D3 receptor (Homo sapiens) (UniProt P11473); test: qHTS assay for small molecule antagonists of vitamin D receptor signaling (AID 588541);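 note: receptor activated by calcitriol during compound treatment; series mostly up to about 77 µM; % is set by controls: 0 for no effect and ±100 for the full control effect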
Summary of the method: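 VDR-UAS-bla HEK293T cells (2000/well, 2% charcoal-stripped FBS) were treated with titrated compounds plus 1-alpha,25-dihydroxyvitamin D3 (50 nM or 3 nM final) for 16 h at 37 C. CCF4 beta-lactamase fluorescence was read; Hill fits gave IC50.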

[2] = biological target: Vitamin D3 receptor (Homo sapiens) (UniProt P11473); test: qHTS assay for small molecule agonists of vitamin D receptor signaling (AID 588543);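 note: 0% = DMSO basal and 100% = reference agonist control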
Summary of the method: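 GeneBLAzer VDR-UAS-bla HEK293T cells in 2% charcoal-stripped FBS medium were dosed with compound titrations for 16 h at 37 °C; CCF4 β-lactamase readout (405 nm ex, 460/530 nm em). EC50 and efficacy from Hill fits, normalized to 50 nM calcitriol (100%) and DMSO (0%).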

[3] = qHTS assay for small molecule agonists of retinoid X receptor alpha signaling (AID 588544); settings: HEK293T RXRa-UAS-bla, beta-lactamase reporter, 18 h; 530 nm emission
[4] = biological target: Retinoic acid receptor RXR-alpha (Homo sapiens) (UniProt P19793); test: as above
[5] = biological target: Thyroid hormone receptor beta (Homo sapiens) (UniProt P10828); test: qHTS assay for small molecule agonists of thyroid hormone receptor beta signaling (AID 588545);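 note: 0% = DMSO only and 100% = 10 nM T3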
Summary of the method: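 Stimulation of a TR-driven beta-lactamase reporter was quantified in GripTite HEK 293 cells. Compound series ran for 18 hrs; curves were normalized to T3 and DMSO controls and fitted to yield EC50.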

[6] = qHTS assay for small molecule antagonists of retinoid X receptor alpha signaling (AID 588546; active = well fitted inhibition curve with a large enough effect in the signal ratio, with a control signal flat, not every such curve was filed as active; the % refers to the signal ratio;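 note: cells stimulated with 9-cis-retinoic acid as agonist; % is set by controls: 0 for no effect and ±100 for the full control effect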); settings: HEK293T RXRa-UAS-bla, beta-lactamase ratio, antagonist mode; measured here: W530 green channel, cytotoxicity proxy
Summary of the method: (§1)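 Beta-lactamase reporter inhibition, read as CCF4 fluorescence ratio (ex 405, em 460/530 nm) after 2 h at RT. HEK293T UAS-bla cells, 2500/well, were stimulated with 9-cis-RA at 500 or 100 nM final alongside test compound for 18 h at 37 C.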

[7] = biological target: Retinoic acid receptor RXR-alpha (Homo sapiens) (UniProt P19793); test: as above; settings: HEK293T RXRa-UAS-bla, beta-lactamase ratio, antagonist mode
Summary of the method: as §1

[8] = biological target: Voltage-gated inwardly rectifying potassium channel KCNH2 (Homo sapiens) (UniProt Q12809); test: qHTS Assay for Small Molecule Inhibitors of the Human hERG Channel Activity (AID 588834; active = well fitted curve in the direction sought with a large enough effect; an effect the other way counts as inactive or inconclusive;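 note: lower thallium flux fluorescence means stronger hERG block; nearly all actives have a fitted effect of over 50% in size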; note: potency is the fitted concentration of half-maximal effect)
Summary of the method: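 U2OS cells transduced with hERG via BacMam (MOI ~100), plated 2000/well, loaded with FluxOR thallium dye, compound ~10 min, then stimulation buffer; fluorescence decrease read kinetically; AC50 from Hill fits.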

[9] = biological target: Luciferin 4-monooxygenase (Photinus pyralis) (UniProt P08659); test: Biochemical firefly luciferase enzyme assay for NPC (AID 624030; active = well fitted curve in the direction sought with a large enough effect; an effect the other way counts as inactive or inconclusive;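 note: purified P. pyralis luciferase at 10 nM with luciferin and ATP substrate; series mostly up to about 59 µM; 0% = DMSO and -100% = full luciferase inhibition by PTC124 control; nearly all actives have a fitted effect of over 70% in size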)
Summary of the method: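 Counter-screen for direct inhibition of the luciferase enzyme by approved-drug library compounds, run at 10 nM enzyme in 50 mM Tris acetate (final). Luminescence was read within 5 min of enzyme-buffer addition and normalized to PTC124 versus DMSO (0%).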

[10] = S16 Schwann cell viability assay (CellTiter-Glo assay) (AID 624031; active = well fitted curve in the direction sought with a large enough effect; an effect the other way counts as inactive or inconclusive;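 note: cellular ATP luminescence as a viability measure; series mostly up to about 58 µM; plate controls were DMSO-treated cells for no effect and cell-free wells for full effect; nearly all actives have a fitted effect of over 70% in size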)
Summary of the method: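 Native S16 Schwann cells (rat), serum-containing medium, overnight attachment then 24 h drug exposure at 37 °C/5% CO2. CellTiter-Glo ATP signal; normalized to cell-free and vehicle wells.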

Luciferin 4-monooxygenase (Photinus pyralis), sequence (P08659 whole entry, looked up): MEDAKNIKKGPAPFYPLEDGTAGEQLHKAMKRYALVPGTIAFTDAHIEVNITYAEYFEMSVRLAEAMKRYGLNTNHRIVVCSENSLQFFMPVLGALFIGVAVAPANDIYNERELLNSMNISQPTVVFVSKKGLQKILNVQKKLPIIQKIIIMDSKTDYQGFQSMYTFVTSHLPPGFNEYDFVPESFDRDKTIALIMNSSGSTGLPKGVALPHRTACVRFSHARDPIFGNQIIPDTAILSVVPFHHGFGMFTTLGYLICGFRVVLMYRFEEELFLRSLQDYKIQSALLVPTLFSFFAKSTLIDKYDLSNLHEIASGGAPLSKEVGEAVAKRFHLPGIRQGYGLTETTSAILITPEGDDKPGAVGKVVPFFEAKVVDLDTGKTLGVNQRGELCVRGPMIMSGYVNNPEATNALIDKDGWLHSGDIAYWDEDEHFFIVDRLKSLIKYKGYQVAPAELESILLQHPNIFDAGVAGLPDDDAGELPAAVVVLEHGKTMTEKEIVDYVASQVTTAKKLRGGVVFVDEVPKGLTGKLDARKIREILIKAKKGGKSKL
Vitamin D3 receptor (Homo sapiens), sequence (P11473 whole entry, looked up): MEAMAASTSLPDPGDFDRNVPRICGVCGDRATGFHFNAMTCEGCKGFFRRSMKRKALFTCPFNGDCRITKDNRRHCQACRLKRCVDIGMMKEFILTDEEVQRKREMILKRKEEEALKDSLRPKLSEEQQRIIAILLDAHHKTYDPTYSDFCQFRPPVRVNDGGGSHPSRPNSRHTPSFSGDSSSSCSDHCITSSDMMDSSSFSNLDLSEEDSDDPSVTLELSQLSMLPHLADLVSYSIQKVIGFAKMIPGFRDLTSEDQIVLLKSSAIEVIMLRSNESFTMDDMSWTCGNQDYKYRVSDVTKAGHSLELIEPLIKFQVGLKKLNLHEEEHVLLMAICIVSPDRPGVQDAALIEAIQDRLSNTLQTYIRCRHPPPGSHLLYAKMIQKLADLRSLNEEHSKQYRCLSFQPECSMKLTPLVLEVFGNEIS
Thyroid hormone receptor beta (Homo sapiens), sequence (P10828 whole entry, looked up): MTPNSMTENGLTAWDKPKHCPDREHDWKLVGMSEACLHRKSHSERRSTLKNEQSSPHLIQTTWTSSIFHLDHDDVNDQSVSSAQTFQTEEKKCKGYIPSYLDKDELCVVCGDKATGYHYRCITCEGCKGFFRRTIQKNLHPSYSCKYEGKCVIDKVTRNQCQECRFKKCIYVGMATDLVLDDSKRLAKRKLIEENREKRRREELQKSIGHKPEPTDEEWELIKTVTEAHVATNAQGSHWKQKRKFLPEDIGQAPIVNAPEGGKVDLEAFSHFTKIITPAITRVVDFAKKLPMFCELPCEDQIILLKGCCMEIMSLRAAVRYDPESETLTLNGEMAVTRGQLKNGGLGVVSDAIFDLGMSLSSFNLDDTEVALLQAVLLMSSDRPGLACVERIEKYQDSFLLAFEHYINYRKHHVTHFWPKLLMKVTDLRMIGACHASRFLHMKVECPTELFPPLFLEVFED
Voltage-gated inwardly rectifying potassium channel KCNH2 (Homo sapiens), sequence (Q12809 whole entry, looked up): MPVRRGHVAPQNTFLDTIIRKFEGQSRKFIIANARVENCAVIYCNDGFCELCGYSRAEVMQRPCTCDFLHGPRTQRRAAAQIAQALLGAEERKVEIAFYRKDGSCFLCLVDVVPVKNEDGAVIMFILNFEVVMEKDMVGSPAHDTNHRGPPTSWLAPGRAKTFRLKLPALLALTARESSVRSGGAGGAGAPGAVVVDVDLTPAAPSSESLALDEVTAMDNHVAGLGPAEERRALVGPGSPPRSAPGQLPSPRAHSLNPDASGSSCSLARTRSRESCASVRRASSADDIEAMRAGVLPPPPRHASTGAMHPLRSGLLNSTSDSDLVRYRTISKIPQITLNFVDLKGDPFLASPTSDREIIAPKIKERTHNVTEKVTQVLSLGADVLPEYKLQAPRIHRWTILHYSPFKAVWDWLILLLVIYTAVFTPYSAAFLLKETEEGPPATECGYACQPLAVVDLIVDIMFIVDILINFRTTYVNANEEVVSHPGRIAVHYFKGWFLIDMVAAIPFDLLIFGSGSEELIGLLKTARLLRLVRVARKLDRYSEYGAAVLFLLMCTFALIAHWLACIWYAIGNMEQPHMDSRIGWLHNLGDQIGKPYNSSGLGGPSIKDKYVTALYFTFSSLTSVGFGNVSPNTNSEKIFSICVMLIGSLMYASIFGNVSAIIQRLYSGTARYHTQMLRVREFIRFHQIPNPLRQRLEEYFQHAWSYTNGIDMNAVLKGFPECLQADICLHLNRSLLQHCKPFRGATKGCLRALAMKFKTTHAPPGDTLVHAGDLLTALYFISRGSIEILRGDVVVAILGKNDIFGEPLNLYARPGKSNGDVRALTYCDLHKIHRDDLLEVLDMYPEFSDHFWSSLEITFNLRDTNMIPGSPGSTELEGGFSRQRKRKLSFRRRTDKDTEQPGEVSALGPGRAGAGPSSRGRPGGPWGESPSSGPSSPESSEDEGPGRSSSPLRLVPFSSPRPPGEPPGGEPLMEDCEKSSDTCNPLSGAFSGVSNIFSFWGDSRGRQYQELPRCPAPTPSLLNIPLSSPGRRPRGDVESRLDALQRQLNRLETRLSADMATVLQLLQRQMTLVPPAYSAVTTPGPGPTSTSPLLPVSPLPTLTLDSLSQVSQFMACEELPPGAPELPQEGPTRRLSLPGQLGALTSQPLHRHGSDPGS
Retinoic acid receptor RXR-alpha (Homo sapiens), sequence (P19793 whole entry, looked up): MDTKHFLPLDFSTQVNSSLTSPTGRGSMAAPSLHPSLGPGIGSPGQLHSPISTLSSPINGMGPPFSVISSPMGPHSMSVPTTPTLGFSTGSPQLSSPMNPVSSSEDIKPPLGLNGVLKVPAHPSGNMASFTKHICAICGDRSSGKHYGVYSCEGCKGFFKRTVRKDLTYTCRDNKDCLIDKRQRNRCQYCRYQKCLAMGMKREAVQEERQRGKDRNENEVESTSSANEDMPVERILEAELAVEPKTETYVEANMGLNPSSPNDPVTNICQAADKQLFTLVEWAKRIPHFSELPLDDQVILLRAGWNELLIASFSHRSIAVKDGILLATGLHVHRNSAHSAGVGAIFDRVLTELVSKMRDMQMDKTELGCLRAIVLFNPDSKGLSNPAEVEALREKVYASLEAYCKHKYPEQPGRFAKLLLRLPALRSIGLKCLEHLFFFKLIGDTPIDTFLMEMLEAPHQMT

[N-]=[N+]=CC(=O)OC[C@H](N)C(=O)O
-15.7%: max response [6]
inactive: Potency [1] | outcome [2] | Potency [4] | outcome [5] | max response [7] 7.74%
-12%: max response [3]

COC(=O)C(c1ccccc1)C1CCCCN1 (configuration not stated)
-4.37%: max response [6]
inactive: Potency [1] | outcome [2] | outcome [5] | max response [7] -5.94% | Potency [8] | Potency [9] | outcome [10]

CCOP(=S)(OCC)Oc1ccc2c(C)c(Cl)c(=O)oc2c1
inactive: outcome [5] | Potency [8] | Potency [9] | outcome [10]

COP(=S)(OC)Oc1ccc(SC)c(C)c1
-22.3% and -7.85%: max response [6]
inactive: Potency [1] | outcome [2] | Potency [4] | outcome [5] | max response [7] -5.05% and -30% | outcome [10]
-8.01% and -11.8%: max response [3]

CC(C)NC(C)C
inactive: Potency [1] | outcome [2] | Potency [4] | outcome [5] | max response [7] 9.42% | Potency [8] | Potency [9]
-16.3%: max response [6]
-5.82%: max response [3]

Clc1ccc(C(c2ccc(Cl)cc2)C(Cl)(Cl)Cl)cc1
active: Potency [8] 31.6 µM
inactive: Potency [1] | outcome [2] | outcome [5] | Potency [9] | outcome [10]

Nc1ccc([As](=O)(O)O)cc1
-10%: max response [3]
inactive: Potency [1] | outcome [2] | Potency [4] | outcome [5] | max response [7] -8.6% | Potency [8] | Potency [9] | outcome [10]
-13.3%: max response [6]
